High-throughput results as filed in PubChem BioAssay.
Hits are enriched below; roughly 1.1% of the tested compounds scored in any of these assays.
SRC3 inh: inhibitors of human steroid receptor coactivator 3 (SRC3) | HEK293 GAL4-SRC3 luciferase reporter, luminescence | Q9Y6Q9 | 0.17% of 360,000 active | inhibition, % at 3.6 µM;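 active = inhibition above a per-campaign cutoff, the mean of all compounds plus 3 SD, cut at about 60% in these data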;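 also: 0% = DMSO-treated cells and 100% = gossypol-treated cells at 36 µM; higher means less SRC3-driven luciferase light from the GAL4 reporter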
SRC1 inh: inhibits human SRC1 coactivator | HEK293 GAL4-SRC1 luciferase reporter, luminescence | inhibition, % at 3.6 µM | 0.12% of 360,000 active | AID 588354;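 active = inhibition above the campaign mean plus 3 SD, with each screening campaign given its own cutoff, cut at about 60% in these data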;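 also: 0% = DMSO treated cells and 100% = gossypol at 36 µM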
GalR3 antagonist: blocks the human galanin receptor 3; 0.44% of 360,000 active; O60755; HEK293 GalR3-CNG cAMP membrane potential fluorescence; galR3 body fused to GalR1 C-terminus; inhibition, % at 3 µM; AID 651719;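 active = inhibition above the screen-wide average plus 3 SD, cut at about 13% in these data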;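 also: forskolin and galanin both at EC90 stimulate the cells; cAMP rise reported by CNG channel membrane potential dye signal; 0% = forskolin plus galanin with DMSO and 100% = forskolin alone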
LRH-1 inv ag: NR5A2 inverse agonism in reporter assay; inhibition, % at 3.6 µM; HEK293T StAR-luciferase reporter, LRH-1 transfected, 24 h; O00482; 0.13% of 360,000 active;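 active = inhibition above the mean inhibition of all tested compounds plus 3 SD, cut at about 73% in these data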;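 also: 0% = DMSO wells and 100% = reporter-only cells lacking LRH-1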
NCOA2 inhibitor: inhibits human steroid receptor coactivator 2; Q15596; 0.17% of 370,000 active; HEK293 GAL4-SRC2 luciferase reporter, luminescence; AID 651957; inhibition, % at 9 µM;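 active = inhibition above the mean inhibition of all tested compounds plus 3 SD, set per campaign, cut at about 52% in these data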;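 also: 0% = DMSO treated cells and 100% = cells given Gossypol at 36 µM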
NR2F2 inh: inhibitors of human COUP-TFII (NR2F2) | HEK293T NGFI-A luciferase reporter, luminescence | inhibition, % at 8.6 µM | P24468 | 0.7% of 370,000 active;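 active = inhibition above a per-plate cutoff, mean inhibition of test wells between control levels plus 3 SD, cut at about 38% in these data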;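 also: cells cotransfected with COUP-TFII expression vector driving the NGFI-A reporter; 0% = median of COUP-TF2 test wells and 100% = reporter-only cells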
GalR3 antag conf: confirmation of human galanin receptor 3 antagonists; AID 652245; 59% of 1,600 active; HEK293 GalR3 CNG cAMP biosensor, membrane potential fluorescence; galR3 fused to GalR1 carboxy tail; challenged with forskolin and galanin at EC90; shares compounds with GalR3 antagonist; inhibition, % at 3 µM;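 active = inhibition above the primary screen's cutoff, the mean inhibition of all screened compounds plus 3 SD, cut at about 13% in these data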;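 also: 0% = forskolin plus galanin and 100% = forskolin alone with DMSO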
HEK-CNG parental: acts as nonspecific agonist in parental HEK-CNG cells; HEK293-CNG parental cells, cAMP membrane potential fluorescence; normalised: DMSO wells 0%, forskolin wells 100%; shares compounds with GalR3 antagonist; AID 652268; 10% of 1,600 active; activation, % at 3 µM; in the data active = activation above about 1.3%
VP16 Luc counter: VP16 inhibition counter-screen for COUP-TFII. shares compounds with NR2F2 inh. HEK293 Gal4-VP16 luciferase reporter, luminescence. inhibition, % at 8.5 µM. 25% of 2,500 active. AID 687007; in the data active = inhibition above about 13%
COUP-TFII conf: COUP-TFII (NR2F2) inhibition, confirmation assay | shares compounds with NR2F2 inh | HEK293 NGFI-A luciferase reporter, luminescence | inhibition, % at 8.5 µM | 45% of 2,500 active | AID 687008;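 active = mean inhibition over three repeats above a set limit taken from the earlier primary screen, cut at about 38% in these data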;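 also: 100% = cells given the luciferase reporter alone without the COUP-TF2 vector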
The depositor's hits bear a star; x = no result shown.

SMILES	SRC3 inh	SRC1 inh	GalR3 antagonist	LRH-1 inv ag	NCOA2 inhibitor	NR2F2 inh	GalR3 antag conf	HEK-CNG parental	VP16 Luc counter	COUP-TFII conf
CCOC(=O)C1=C(C)NC2=C(C(=O)CCC2)C1c1cc(OC)ccc1OC (stereo not drawn)	16	1	-1	-4	-22	-11	x	x	x	x
CN1CCN(c2ccc(CNS(=O)(=O)Cc3cccc(C(F)(F)F)c3)cc2)CC1	21	37	60*	51	18	61*	111*	0	-3	45*
Cn1nc(C(C)(C)C)cc1C(=O)NCc1cc(F)cc2c1OCOC2	26	-1	95*	38	27	63*	111*	0	6	61*
O=C(CCN1C(=O)/C(=C/c2ccccc2F)SC1=S)NCCCN1CCOCC1	0	5	-9	11	-6	-7	x	x	x	x
CN(c1ccccc1)S(=O)(=O)c1ccc(NC(=O)c2ccc(-c3ccccc3)cc2)cc1	20	-9	-2	5	15	13	x	x	x	x
Cc1ccc(NC2=C(N3CCCCC3)C(=O)c3ccccc3C2=O)cc1	45	7	-3	62	-40	-19	x	x	x	x
Cc1cc(N(CCO)CCO)nc(-n2nc(C)cc2C)n1	13	4	5	-8	16	-8	x	x	x	x
Cc1cc(C)nc(SCC(=O)Nc2ccnc3ccccc23)n1	34	27	55*	35	27	65*	121*	0	3	60*
O=C(Nc1ccc(-c2nc3ccccc3o2)cc1)c1ccc(N2C(=O)C3C4C=CC(C4)C3C2=O)cc1 (stereo not drawn)	44	9	61*	8	8	41*	110*	-1	-20	40*
Cc1cc2c(NCCc3ccccc3)ncnc2s1	-41	-26	97*	-53	7	50*	98*	0	-133	29
C#CCN(C[C@@H]1[C@@H](OC(=O)NC2CCCC2)[C@@H](OC(=O)NC2CCCC2)Cn2c(=O)ccc(=O)n21)S(=O)(=O)c1ccc(C)cc1	-30	-6	-8	26	-30	34	x	x	x	x
CN(Cc1ccc(OC(F)F)cc1)C(=O)c1cccc(S(=O)(=O)N2CCN(Cc3ccccc3)CC2)c1	31	25	22*	36	20	55*	88*	-1	-3	42*
Cc1ccc(Oc2ccc(C(=O)NCc3ccncc3)cc2)cc1	16	26	83*	63	45	74*	97*	-1	-7	41*
COc1ccc(/C=N/OCC(=O)NC(c2ccccc2)c2ccccc2)cc1OC	15	15	89*	57	12	61*	100*	0	-6	62*
CCOC(=O)C1(C(=O)OCC)Cc2c([nH]c3ccccc23)[C@]2(N1)C(=O)N(C)c1ccc(Br)cc12	x	x	x	x	-2	1	x	x	x	x
CCOc1ccc(NC(=O)CCCc2cc(-c3ccc(OCC)cc3)on2)cc1	-15	-44	-3	-13	-14	5	x	x	x	x
CC(C)CC[n+]1ccccc1/C=C/c1ccc(N(C)C)cc1	76*	57	31*	91*	16	86*	47*	16*	26*	85*
COc1ccc(-c2noc(CCCCC(=O)N3CCN(c4cc(C)ccc4C)CC3)n2)cc1	21	25	97*	40	37	82*	105*	-1	22*	65*
COc1cc2c(c(Br)c1N)-c1cc(Br)c(N)cc1C2=O	-64	-54	-5	-20	-95	-68	x	x	x	x
Clc1ccc(-c2nnc3n2N=C(c2ccc(-c4ccccc4)cc2)CS3)cc1	x	x	x	x	8	-3	x	x	x	x
C=CCN(c1ccccc1)S(=O)(=O)c1cccc(C(=O)NC2CCN(Cc3ccccc3)CC2)c1	21	15	89*	19	3	58*	62*	1.4*	3	44*
O=C1CCC[C@H]2C[C@H](NCc3ccc(F)cc3F)CC[C@]23CCCN13	x	x	x	x	x	-8	x	x	x	x
O=C(CSc1nnc(-c2cccnc2)s1)Nc1ccnc2ccccc12	36	26	90*	51	41	65*	119*	0	7	62*
CCN1CCN(S(=O)(=O)c2cc(OCC(=O)NC3CCCCC3)c(C)cc2Cl)CC1	30	33	25*	27	6	46*	55*	0	9	37
CC(C)Oc1cccc(C(=O)C2CCCN(Cc3cnc(N4CCOCC4)s3)C2)c1 (stereo not drawn)	10	-10	40*	27	10	37*	30*	0	-1	15
SMILES	SRC3 inh	SRC1 inh	GalR3 antagonist	LRH-1 inv ag	NCOA2 inhibitor	NR2F2 inh	GalR3 antag conf	HEK-CNG parental	VP16 Luc counter	COUP-TFII conf
C[C@H]1[C@@H](OC(=O)NC2CCCCC2)CC[C@@]23CCCN2C(=O)CCC[C@@H]13	x	x	x	x	x	14	x	x	x	x
Cc1ccc(C(=O)NC2CCCc3c2cnn3-c2ccc(F)cc2F)cn1 (stereo not drawn)	-9	26	97*	26	29	56*	110*	0	5	59*
COc1ccc(NS(=O)(=O)c2ccc(OC)c(N(C)S(=O)(=O)c3ccc(Cl)cc3)c2)cc1	26	-4	25*	40	34	57*	62*	0	-7	21
O=C(CCC(=O)c1cccs1)OCC(=O)c1ccc(Cl)s1	-6	1	x	7	-6	-3	1	0	x	x
OCCOCCn1c(C(CO)Nc2nc(-c3ccc(Cl)cc3)cs2)nc2ccccc21 (stereo not drawn)	-8	-17	0	-15	-2	10	x	x	x	x
O=C(Nc1cccc(S(=O)(=O)c2cccc(NC(=O)c3ccco3)c2)c1)c1ccco1	31	-27	41*	15	17	70*	45*	-1	5	32
CN[C@H]1C[C@H]2c3[nH]c4c(-c5cccc(C)c5)cccc4c3CCN2C(=O)[C@H]1[C@H](C)O	x	x	x	x	-18	-10	x	x	x	x
CC(=O)Nc1ccc(N/C(N)=N/c2nc(C)cc(C)n2)cc1	15	-11	2	24	-3	-7	x	x	x	x
COc1ccc(-c2c[n+]3c(n2-c2ccc(C)cc2)CCCCC3)cc1	58	35	71*	72	22	71*	92*	0	10	61*
C=CCC1(CC=C)CCCN1C(=O)c1cc(COc2ccc(C)nc2)on1	2	-10	99*	21	-8	57*	103*	0	-47	55*
CC(C)NC(=O)N[C@@H]1C[C@@H]2O[C@@H](CO)CC[C@@H]2O[C@@H]1CCc1ccc(-c2ccc(F)cc2)cc1	x	x	x	x	3	-26	x	x	x	x
